Data: PubChem BioAssay (NCATS)
“And” between values parts separate entries of the source, which are not always exact repeats. Identical values can stand only once. Inconclusive results are not listed. Entries that show only a call come without a potency. The source holds several records for some structures; these can differ, active in one and inactive in another. Values without a mark were called inactive. The source made the active and inactive calls. Calls come from the whole dose curve; as a rule, active = well fitted inhibition curve with a large enough effect; inconclusive = small, poorly fitted or top-dose-only effect; inactive = flat fitted curve, though single readings scatter.

How the values were obtained:
[1] = tested on: JCK; test: qHTS profiling for inhibitors of Plasmodium falciparum proliferation (AID 504749); note: potency is the fitted concentration of half-maximal effect; conditions: P. falciparum in erythrocytes, SYBR Green DNA, 72 h; series mostly up to 28.7 µM
Outline: (§1)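 In a 72 h erythrocytic culture (37 C, humidified, 5% CO2) at 2.5% hematocrit and 0.3% starting parasitemia, compounds were tested; SYBR Green I in detergent lysis buffer stained parasite DNA overnight.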

[2] = tested on: N140; test: as above; conditions: P. falciparum in erythrocytes, SYBR Green DNA, 72 h; series mostly up to 28.7 µM
Outline: as §1

[3] = tested on: P93_24; test: as above; conditions: P. falciparum in erythrocytes, SYBR Green DNA, 72 h; series mostly up to 28.7 µM
Outline: as §1

[4] = tested on: P94_40; test: as above; conditions: P. falciparum in erythrocytes, SYBR Green DNA, 72 h; series mostly up to 28.7 µM
Outline: as §1

[5] = tested on: PAD; test: as above; conditions: P. falciparum in erythrocytes, SYBR Green DNA, 72 h; series mostly up to 28.7 µM
Outline: as §1

[6] = tested on: PC15; test: as above; conditions: P. falciparum in erythrocytes, SYBR Green DNA, 72 h; series mostly up to 28.7 µM
Outline: as §1

[7] = tested on: PC26; test: as above; conditions: P. falciparum in erythrocytes, SYBR Green DNA, 72 h; series mostly up to 28.7 µM
Outline: as §1

[8] = tested on: PC49; test: as above; conditions: P. falciparum in erythrocytes, SYBR Green DNA, 72 h; series mostly up to 28.7 µM
Outline: as §1

[9] = tested on: SC27B; test: as above; conditions: P. falciparum in erythrocytes, SYBR Green DNA, 72 h; series mostly up to 28.7 µM
Outline: as §1

[10] = tested on: TAB109; test: as above; conditions: P. falciparum in erythrocytes, SYBR Green DNA, 72 h; series mostly up to 28.7 µM
Outline: as §1

[11] = tested on: TAB113; test: as above; conditions: P. falciparum in erythrocytes, SYBR Green DNA, 72 h; series mostly up to 28.7 µM
Outline: as §1

[12] = tested on: TAB165; test: as above; conditions: P. falciparum in erythrocytes, SYBR Green DNA, 72 h; series mostly up to 28.7 µM
Outline: as §1

[13] = tested on: W2; test: as above; conditions: P. falciparum in erythrocytes, SYBR Green DNA, 72 h; series mostly up to 28.7 µM
Outline: as §1

[14] = tested on: CRL-7250; test: Cytotoxic Profiling of Annotated Libraries Using Quantitative High-Throughput Screening (AID 1296008); conditions: Five cell lines viability, CellTiter-Glo ATP luminescence, 48-72 h; max response: active compounds read low; note: potency is the fitted concentration of half-maximal effect
Outline: (§2)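 Cytotoxicity was measured as CellTiter-Glo ATP luminescence, read after 10 min at room temperature. Compound treatment of the cells lasted 48 or 72 hr at 37 degrees Celsius in a qHTS format.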

[15] = tested on: HEK293; test: as above; conditions: Five cell lines viability, CellTiter-Glo ATP luminescence, 48-72 h; max response: active compounds read low
Outline: as §2

[16] = tested on: KB-3-1; test: as above; conditions: Five cell lines viability, CellTiter-Glo ATP luminescence, 48-72 h; max response: active compounds read low
Outline: as §2

[17] = tested on: NIH3T3; test: as above; conditions: Five cell lines viability, CellTiter-Glo ATP luminescence, 48-72 h; max response: active compounds read low
Outline: as §2

[18] = tested on: HaCat; test: as above; conditions: Five cell lines viability, CellTiter-Glo ATP luminescence, 48-72 h; max response: active compounds read low
Outline: as §2

[19] = tested on: HACAT; test: qHTS assay to identify novel small-molecules to repurpose for Merkel cell carcinoma treatment (AID 1296009); conditions: MCC and control cell lines, CellTiter-Glo viability, 72 h; at 44.8 µM (top of the series) unless noted
Outline: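 Cell viability measured by CellTiter-Glo following 72 hr compound treatment at 37 degree celsius, with NPC and MIPE libraries tested in 8- and 11-point concentration series.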
Note: nearly all actives have a fitted effect of over 60% in size.

`CCCc1cc(=O)[nH]c(=S)[nH]1` was tested, and the Potency [1] was “inactive”, the Potency [2] was “inactive” and the Potency [3] was “inactive”. For the same compound, the Potency [4] was “inactive”, the Potency [5] was “inactive” and the Potency [6] was “inactive”. The Potency [7] was “inactive”, the Potency [8] was “inactive” and the Potency [9] was “inactive”. The Potency [10] was “inactive”, the Potency [11] was “inactive” and the Potency [12] was “inactive”. For the same compound, the Potency [13] was “inactive”, the max response [14] was 1.74% and -1.3% and the max response [15] was 2.66%. The max response [16] was 0.476%, the outcome [16] was “inactive” and the outcome [17] was “inactive; activator”.

In the case of `Cc1cc(C2CCCCC2)n(O)c(=O)c1`, the Potency [3] is reported as 3160 nM (active), the Potency [6] is reported as 3160 nM (active) and the Potency [8] is reported as “inactive”. The Potency [12] was 3160 nM (active), the Potency [13] was 3610 nM (active) and the Potency [14] was 3.35 µM (active) and 2.96 µM (active). For the same compound, the Potency [15] was 5.9 µM (active), the Potency [18] was 23.7 µM (active) and 20.9 µM (active) and the max response [16] was -16.3%. The Potency [17] was 3.76 µM (active) and 14.8 µM (active).

In the case of `CC(=O)O[C@H]1C(=O)[C@@]2(C)C([C@H](OC(=O)c3ccccc3)[C@]3(O)C[C@H](OC(=O)[C@H](O)[C@@H](NC(=O)c4ccccc4)c4ccccc4)C(C)=C1C3(C)C)[C@]1(OC(C)=O)CO[C@@H]1C[C@@H]2O` (some centres not stated), the Potency [15] is reported as 0.0057 µM (active), the max response [15] is reported as -90.8% and the Potency [16] is reported as 1 nM (active) and 7.2 nM (active). The Potency [17] was 5.9 nM (active) and 36 nM (active).

`CN(C)c1ccc2nc3ccc(=[N+](C)C)cc-3sc2c1` was tested, and the Potency [2] was 56.2 nM (active), the Potency [3] was 31.6 nM (active) and the Potency [4] was 44.7 nM (active). The Potency [5] was 31.6 nM (active), the Potency [7] was 67.5 nM (active) and the Potency [8] was “inactive”. For the same compound, the Potency [9] was 63.1 nM (active), the Potency [10] was 50.1 nM (active) and the Potency [11] was 50.1 nM (active). The Potency [12] was 70.8 nM (active), the Potency [13] was 47.8 nM (active) and the Potency [14] was 11.8 µM (active) and 23.7 µM (active). The Potency [15] was 1.66 µM (active) and 1.33 µM (active), the Potency [18] was 3.72 µM (active) and 10.6 µM (active) and the Potency [16] was 2.09 µM (active) and 6.51 µM (active). For the same compound, the Potency [17] was 5.26 µM (active) and 3.35 µM (active).

With `Nc1nc(Cl)nc2c1ncn2[C@H]1C[C@H](O)[C@@H](CO)O1` the Potency [1] was “inactive”, the Potency [2] was “inactive” and the Potency [3] was “inactive”. The Potency [4] was “inactive”, the Potency [5] was “inactive” and the Potency [6] was “inactive”. For the same compound, the Potency [8] was “inactive”, the Potency [9] was “inactive” and the Potency [10] was “inactive”. The Potency [11] was “inactive”, the Potency [12] was “inactive” and the Potency [15] was 2.35 µM (active). For the same compound, the Potency [18] was 1.32 µM (active) and the Potency [17] was 935 nM (active).

With `CN1C(C(=O)Nc2ccccn2)=C(O)c2sccc2S1(=O)=O` the Potency [1] was “inactive”, the Potency [2] was “inactive” and the Potency [3] was “inactive”. The Potency [4] was “inactive”, the Potency [5] was “inactive” and the Potency [6] was “inactive”. The Potency [7] was “inactive”, the Potency [8] was “inactive” and the Potency [9] was “inactive”. The Potency [10] was “inactive”, the Potency [11] was “inactive” and the Potency [12] was “inactive”. The Potency [13] was “inactive”.

`Cc1cccc(C#Cc2ccccc2)n1` was tested, and the max response [18] was -25.8%, the max response [16] was 9.05% and the max response [17] was -0.211%.

With `CCc1nc(N)nc(N)c1-c1ccc(Cl)cc1` the Potency [1] was “inactive”, the Potency [2] was “inactive” and the Potency [3] was “inactive”. For the same compound, the Potency [4] was “inactive”, the Potency [5] was “inactive” and the Potency [6] was “inactive”. The Potency [8] was “inactive”, the Potency [9] was “inactive” and the Potency [10] was “inactive”. The Potency [11] was “inactive”, the Potency [12] was 178 nM (active) and the max response [14] was -18.3%. For the same compound, the Potency [15] was 6.68 µM (active) and 18.7 µM (active), the max response [18] was 3.72% and the Potency [17] was 8.41 µM (active) and 9.35 µM (active).

`O=C(CS(=O)Cc1ccco1)NCC=CCOc1cc(CN2CCCCC2)ccn1` (configuration not stated) was tested, and the Potency [1] was “inactive”, the Potency [2] was “inactive” and the Potency [3] was “inactive”. The Potency [4] was “inactive”, the Potency [5] was “inactive” and the Potency [6] was “inactive”. The Potency [7] was “inactive”, the Potency [8] was “inactive” and the Potency [9] was “inactive”. For the same compound, the Potency [11] was “inactive”, the Potency [12] was “inactive” and the Potency [13] was “inactive”. For the same compound, the outcome [14] was “inactive”, the max response [15] was -11.3% and the max response [18] was 0.787%. For the same compound, the max response [16] was 2.68% and the outcome [17] was “inactive”.

For `Nc1nc(N)c(N=O)c(OCC2CCCCC2)n1`, the Potency [14] was 14.8 µM (active), the max response [18] was -17.6% and the Potency [17] was 16600 nM (active).

With `Cc1cc(Cl)ccc1OCCCC(=O)NO` the max response [14] was -2.51%, the max response [18] was 3.7% and the outcome [16] was “inactive”.

With `N=C(N)c1ccc2cc(OC(=O)c3ccc(N=C(N)N)cc3)ccc2c1` the Potency [1] was “inactive”, the Potency [5] was “inactive” and the Potency [13] was 6750 nM (active). For the same compound, the max response [14] was -0.158% and -1.28%, the max response [15] was -23.8% and 0.182% and the max response [18] was -5.52% and -24.6%. The max response [16] was 12.9% and the max response [17] was -7.31% and -12.8%.

In the case of `C=CCc1cc(OC)c(O)c(C(=O)NCCO)c1`, the Potency [1] is reported as “inactive”, the Potency [2] is reported as “inactive” and the Potency [3] is reported as “inactive”. The Potency [4] was “inactive”, the Potency [5] was “inactive” and the Potency [6] was “inactive”. The Potency [7] was “inactive”, the Potency [8] was “inactive” and the Potency [9] was “inactive”. For the same compound, the Potency [10] was “inactive”, the Potency [11] was “inactive” and the Potency [12] was “inactive”. For the same compound, the Potency [13] was “inactive”, the max response [15] was -0.342% and the max response [18] was -2.64%. The outcome [18] was “inactive”, the max response [16] was 8.32% and 9.16% and the max response [17] was -1.28% and -4.54%. For the same compound, the outcome [19] was “inactive”.

In the case of `COc1cc(Nc2c(C#N)cnc3cc(OCCCN4CCN(C)CC4)c(OC)cc23)c(Cl)cc1Cl`, the Potency [14] is reported as 3.72 µM (active) and 6.51 µM (active), the Potency [15] is reported as 2.37 µM (active) and 4.18 µM (active) and 11.6 µM (active) and the Potency [18] is reported as 841 nM (active) and 1.66 µM (active) and 2.31 µM (active). For the same compound, the Potency [17] was 9.44 µM (active) and 1.18 µM (active) and 8.2 µM (active).
